# Data taken from PubChem BioAssay (NCI).
# This is part of a sample that, as a whole, favours compounds with a hit. Of some 79,000 tested, about 15% had one in any assay. A number with no mark means an inactive call. The source made the active and inactive calls. Cut-off read from the data, not from the text of the source: active = growth inhibition above about 70%; inactive = the rest.
# Assays:
# [1] = NCI Yeast Anticancer Drug Screen. Data for the rad52 strain (AID 147);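 note: 0% = growth of vehicle-treated control cultures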; details: S. cerevisiae rad52 mutant growth inhibition, hits give high values
# Procedure, shortened: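 Yeast strain carrying a DNA damage repair alteration was exposed to test compounds. Growth inhibition was measured relative to vehicle-treated controls.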
# [2] = NCI Yeast Anticancer Drug Screen. Data for the wt1 strain (AID 149);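 note: 0% = growth of vehicle-treated wt1 cultures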; details: S. cerevisiae wt1 strain (SPY 50644) growth inhibition, hits give high values
# Procedure, shortened: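 Measured: growth of wt1 yeast under compound versus vehicle treatment, reported as inhibition.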
# [3] = NCI Yeast Anticancer Drug Screen. Data for the rad50EPP+ strain (AID 151);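 note: 0% = growth of vehicle-treated control cultures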; details: S. cerevisiae rad50 mutant strain, hits give high values
# Procedure, shortened: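 Yeast strain carrying rad50 alteration (rad50EPP+) exposed to compounds; growth inhibition measured relative to vehicle-treated controls.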
# [4] = NCI Yeast Anticancer Drug Screen. Data for the mgt1 strain (AID 153); details: S. cerevisiae mgt1 mutant growth inhibition, hits give high values
# Procedure, shortened: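 Yeast mgt1 strain (DNA repair/cell-cycle alteration panel) exposed to compounds; growth inhibition measured relative to vehicle-treated controls.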
# [5] = NCI Yeast Anticancer Drug Screen. Data for the rad50 strain (AID 155);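 note: 0% = growth of vehicle-only cultures of the same strain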; details: S. cerevisiae rad50 strain growth inhibition, hits give high values
# Procedure, shortened: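 Growth of the mutant yeast was measured after compound exposure and referenced to vehicle-treated cultures.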
# [6] = NCI Yeast Anticancer Drug Screen. Data for the mec2-1 strain (AID 157); details: S. cerevisiae mec2-1 strain, hits give high values
# Procedure, shortened: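 mec2-1 yeast strain, carrying an alteration in DNA damage repair or cell cycle control, was exposed to compounds; growth inhibition was measured relative to vehicle-treated controls.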
# [7] = NCI Yeast Anticancer Drug Screen. Data for the rad14 strain (AID 159);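 note: 0% = growth of vehicle-treated control cultures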; details: S. cerevisiae rad14 strain growth inhibition, hits give high values
# Procedure, shortened: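 Here, inhibition of yeast growth was measured after compound exposure, using a strain with a genetic defect in DNA damage repair and vehicle-treated cultures as the reference.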
# [8] = NCI Yeast Anticancer Drug Screen. Data for the sgs1 mgt1 strain (AID 161);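 note: 0% = growth of cultures given vehicle only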; details: S. cerevisiae sgs1 mgt1 strain, hits give high values
# Procedure, shortened: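 This yeast growth screen uses a strain with defined DNA-repair lesions; compound-treated growth is compared with vehicle-treated growth.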
# [9] = NCI Yeast Anticancer Drug Screen. Data for the CLN2oe strain (AID 163);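 note: 0% = growth of vehicle-only control cultures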; details: S. cerevisiae CLN2oe strain, hits give high values
# Procedure, shortened: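 Yeast cells carrying a defined cell-cycle control alteration were exposed to test compounds. Growth inhibition was scored against vehicle-treated control cultures.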
# [10] = NCI Yeast Anticancer Drug Screen. Data for the cln2 rad14 strain (AID 165);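 note: 0% = growth equal to vehicle treated cultures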; details: S. cerevisiae cln2 rad14 strain, hits give high values
# Procedure, shortened: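 Yeast carrying cln2 and rad14 alterations (cell cycle control and DNA damage repair) were exposed to compounds. Growth inhibition was measured against vehicle-treated controls.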
# [11] = NCI Yeast Anticancer Drug Screen. Data for the bub3 strain (AID 167); details: S. cerevisiae bub3 mutant strain, hits give high values
# Procedure, shortened: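 Whole-cell yeast assay. The mutant strain was incubated with compounds, and growth inhibition was determined by comparison with vehicle-treated cells.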
# [12] = NCI Yeast Anticancer Drug Screen. Data for the wt2 strain (AID 169);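 note: 0% = growth of vehicle-treated yeast cultures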; details: S. cerevisiae wt2 strain growth inhibition, hits give high values
# Procedure, shortened: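 Yeast cells were exposed to test compounds, and growth inhibition was measured relative to vehicle-treated controls.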
# [13] = NCI Yeast Anticancer Drug Screen. Data for the mlh1 strain (AID 171);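 note: 0% = growth of vehicle-treated control cultures of the same strain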; details: S. cerevisiae mlh1 strain growth inhibition, hits give high values
# Procedure, shortened: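 Yeast carrying a defined genetic alteration in DNA damage repair or cell cycle control were exposed to test compounds. Growth inhibition was measured relative to vehicle-treated controls.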
# [14] = NCI Yeast Anticancer Drug Screen. Data for the sgs1 strain (AID 173);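 note: 0% = growth of vehicle-only control cultures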; details: S. cerevisiae sgs1 mutant, hits give high values
# Procedure, shortened: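 Yeast mutant strains carrying defined defects in DNA damage repair or cell cycle control were exposed to test compounds. Growth inhibition was scored against vehicle-treated controls.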
# [15] = NCI Yeast Anticancer Drug Screen. Data for the rad18 strain (AID 177); details: S. cerevisiae rad18 mutant growth inhibition, hits give high values
# Procedure, shortened: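 Yeast carrying a defined DNA damage repair alteration were exposed to compounds. Growth inhibition was expressed relative to vehicle-treated controls.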
# [16] = NCI Yeast Anticancer Drug Screen. Data for the mlh1 rad18 strain (AID 175); details: S. cerevisiae mlh1 rad18 strain growth inhibition, hits give high values
# Procedure, shortened: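 Growth inhibition of the yeast strain was measured after compound exposure and expressed relative to vehicle-treated controls. The strain carries defined defects in DNA damage repair.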
# [17] = at 5.0 µM (retest, dose inferred, filed as 0.5)
# [18] = at 50.0 µM (retest, dose inferred, filed as 5.0)
structure (smiles),measurement,setting,value
Cc1cccc2c(Cl)c3cccc(C)c3nc12,growth inhibition,[1]; at 1.2 µM,1%
same,growth inhibition,[1]; at 3.7 µM,-1%
same,growth inhibition,[1]; at 11.0 µM,8%
same,growth inhibition,[1]; at 33.0 µM,42%
same,growth inhibition,[1]; at 100.0 µM,65%
same,growth inhibition,[2]; at 1.2 µM,-2%
same,growth inhibition,[2]; at 3.7 µM,-3%
same,growth inhibition,[2]; at 11.0 µM,-1%
same,growth inhibition,[2]; at 33.0 µM,-1%
same,growth inhibition,[2]; at 100.0 µM,2%
same,growth inhibition,[3]; at 1.2 µM,2%
same,growth inhibition,[3]; at 3.7 µM,5%
same,growth inhibition,[3]; at 11.0 µM,26%
same,growth inhibition,[3]; at 33.0 µM,64%
same,growth inhibition,[3]; at 100.0 µM,61%
same,growth inhibition,[4]; at 1.2 µM,-4%
same,growth inhibition,[4]; at 3.7 µM,1%
same,growth inhibition,[4]; at 11.0 µM,-7%
same,growth inhibition,[4]; at 33.0 µM,0%
same,growth inhibition,[4]; at 100.0 µM,-10%
same,growth inhibition,[5]; at 1.2 µM,1%
same,growth inhibition,[5]; at 3.7 µM,10%
same,growth inhibition,[5]; [17],13%
same,growth inhibition,[5]; at 11.0 µM,21%
same,growth inhibition,[5]; at 33.0 µM,44%
same,growth inhibition,[5]; [18],75% (active)
same,growth inhibition,[5]; at 50.0 µM,75% (active)
same,growth inhibition,[5]; at 100.0 µM,62%
same,growth inhibition,[6]; at 1.2 µM,-10%
same,growth inhibition,[6]; at 3.7 µM,-13%
same,growth inhibition,[6]; [17],7%
same,growth inhibition,[6]; at 11.0 µM,-10%
same,growth inhibition,[6]; at 33.0 µM,1%
same,growth inhibition,[6]; [18],25%
same,growth inhibition,[6]; at 50.0 µM,-15.9%
same,growth inhibition,[6]; at 100.0 µM,6%
same,growth inhibition,[7]; at 1.2 µM,-2%
same,growth inhibition,[7]; at 3.7 µM,11%
same,growth inhibition,[7]; at 11.0 µM,4%
same,growth inhibition,[7]; at 33.0 µM,13%
same,growth inhibition,[7]; at 100.0 µM,12%
same,growth inhibition,[8]; [17],-6%
same,growth inhibition,[8]; [18],58%
same,growth inhibition,[8]; at 50.0 µM,-15.8%
same,growth inhibition,[9]; at 1.2 µM,-5%
same,growth inhibition,[9]; at 3.7 µM,-5%
same,growth inhibition,[9]; at 11.0 µM,-7%
same,growth inhibition,[9]; at 33.0 µM,-7%
same,growth inhibition,[9]; at 100.0 µM,-3%
same,growth inhibition,[10]; [17],-33%
same,growth inhibition,[10]; [18],10%
same,growth inhibition,[10]; at 50.0 µM,1.65%
same,growth inhibition,[11]; at 1.2 µM,-8%
same,growth inhibition,[11]; at 3.7 µM,6%
same,growth inhibition,[11]; [17],0%
same,growth inhibition,[11]; at 11.0 µM,2%
same,growth inhibition,[11]; at 33.0 µM,1%
same,growth inhibition,[11]; [18],18%
same,growth inhibition,[11]; at 50.0 µM,-28.9%
same,growth inhibition,[11]; at 100.0 µM,-17%
same,growth inhibition,[12]; at 1.2 µM,-4%
same,growth inhibition,[12]; at 3.7 µM,-3%
same,growth inhibition,[12]; at 11.0 µM,-2%
same,growth inhibition,[12]; at 33.0 µM,3%
same,growth inhibition,[12]; at 100.0 µM,5%
same,growth inhibition,[13]; at 1.2 µM,-3%
same,growth inhibition,[13]; at 3.7 µM,-2%
same,growth inhibition,[13]; at 11.0 µM,3%
same,growth inhibition,[13]; at 33.0 µM,12%
same,growth inhibition,[13]; at 100.0 µM,12%
same,growth inhibition,[14]; at 1.2 µM,-3%
same,growth inhibition,[14]; at 3.7 µM,-5%
same,growth inhibition,[14]; at 11.0 µM,-4%
same,growth inhibition,[14]; at 33.0 µM,2%
same,growth inhibition,[14]; at 100.0 µM,2%
same,growth inhibition,[15]; at 1.2 µM,-3%
same,growth inhibition,[15]; at 3.7 µM,-3%
same,growth inhibition,[15]; at 11.0 µM,-1%
same,growth inhibition,[15]; at 33.0 µM,6%
same,growth inhibition,[15]; at 100.0 µM,14%
Nc1cc(Cl)ccc1Nc1ccccc1,growth inhibition,[1]; at 1.2 µM,-25%
same,growth inhibition,[1]; at 3.7 µM,-22%
same,growth inhibition,[1]; at 11.0 µM,-27%
same,growth inhibition,[1]; at 33.0 µM,-18%
same,growth inhibition,[1]; at 100.0 µM,68%
same,growth inhibition,[2]; at 1.2 µM,-31%
same,growth inhibition,[2]; at 3.7 µM,-26%
same,growth inhibition,[2]; at 11.0 µM,-25%
same,growth inhibition,[2]; at 33.0 µM,-17%
same,growth inhibition,[2]; at 100.0 µM,94% (active)
same,growth inhibition,[3]; at 1.2 µM,-58%
same,growth inhibition,[3]; at 3.7 µM,-21%
same,growth inhibition,[3]; at 11.0 µM,-19%
same,growth inhibition,[3]; at 33.0 µM,28%
same,growth inhibition,[3]; at 100.0 µM,69%
same,growth inhibition,[4]; at 1.2 µM,-25%
same,growth inhibition,[4]; at 3.7 µM,-15%
same,growth inhibition,[4]; at 11.0 µM,-10%
same,growth inhibition,[4]; at 33.0 µM,-1%
same,growth inhibition,[4]; at 100.0 µM,85% (active)
same,growth inhibition,[5]; at 1.2 µM,-21%
same,growth inhibition,[5]; at 3.7 µM,-15%
same,growth inhibition,[5]; [17],60%
same,growth inhibition,[5]; at 11.0 µM,-8%
same,growth inhibition,[5]; at 33.0 µM,16%
same,growth inhibition,[5]; [18],99% (active)
same,growth inhibition,[5]; at 50.0 µM,79.2% (active)
same,growth inhibition,[5]; at 100.0 µM,93% (active)
same,growth inhibition,[6]; at 1.2 µM,-42%
same,growth inhibition,[6]; at 3.7 µM,-6%
same,growth inhibition,[6]; [17],65%
same,growth inhibition,[6]; at 11.0 µM,-49%
same,growth inhibition,[6]; at 33.0 µM,-33%
same,growth inhibition,[6]; [18],99% (active)
same,growth inhibition,[6]; at 50.0 µM,79.8% (active)
same,growth inhibition,[6]; at 100.0 µM,92% (active)
same,growth inhibition,[7]; at 1.2 µM,-7%
same,growth inhibition,[7]; at 3.7 µM,-13%
same,growth inhibition,[7]; at 11.0 µM,-14%
same,growth inhibition,[7]; at 33.0 µM,1%
same,growth inhibition,[7]; at 100.0 µM,87% (active)
same,growth inhibition,[8]; [17],9%
same,growth inhibition,[8]; [18],91% (active)
same,growth inhibition,[8]; at 50.0 µM,83.5% (active)
same,growth inhibition,[9]; at 1.2 µM,5%
same,growth inhibition,[9]; at 3.7 µM,3%
same,growth inhibition,[9]; at 11.0 µM,-1%
same,growth inhibition,[9]; at 33.0 µM,3%
same,growth inhibition,[9]; at 100.0 µM,84% (active)
same,growth inhibition,[10]; [17],24%
same,growth inhibition,[10]; [18],95% (active)
same,growth inhibition,[10]; at 50.0 µM,61.1%
same,growth inhibition,[11]; at 1.2 µM,-21%
same,growth inhibition,[11]; at 3.7 µM,-16%
same,growth inhibition,[11]; [17],20%
same,growth inhibition,[11]; at 11.0 µM,-24%
same,growth inhibition,[11]; at 33.0 µM,-8%
same,growth inhibition,[11]; [18],92% (active)
same,growth inhibition,[11]; at 50.0 µM,84% (active)
same,growth inhibition,[11]; at 100.0 µM,93% (active)
same,growth inhibition,[12]; at 1.2 µM,-15%
same,growth inhibition,[12]; at 3.7 µM,-15%
same,growth inhibition,[12]; at 11.0 µM,-22%
same,growth inhibition,[12]; at 33.0 µM,5%
same,growth inhibition,[12]; at 100.0 µM,95% (active)
same,growth inhibition,[13]; at 1.2 µM,-85%
same,growth inhibition,[13]; at 3.7 µM,-70%
same,growth inhibition,[13]; at 11.0 µM,-31%
same,growth inhibition,[13]; at 33.0 µM,-25%
same,growth inhibition,[13]; at 100.0 µM,79% (active)
same,growth inhibition,[16]; [17],62%
same,growth inhibition,[16]; [18],99% (active)
same,growth inhibition,[16]; at 50.0 µM,84% (active)
same,growth inhibition,[15]; at 1.2 µM,-15%
same,growth inhibition,[15]; at 3.7 µM,-39%
same,growth inhibition,[15]; at 11.0 µM,-24%
same,growth inhibition,[15]; at 33.0 µM,-15%
same,growth inhibition,[15]; at 100.0 µM,85% (active)
